GPR151 ag = activates the human receptor GPR151; hit rate 1% among 650,000; AID 1508602; PathHunter beta-arrestin GPR151 cells, luminescence; activation, % at 11.2 µM; Q8TDV0; in the data active means activation above about 4.9%
MITF inh = human MITF inhibition, primary screen. AlphaScreen MITF homodimerization, bead proximity signal. inhibition, % at 2.6 µM. hit rate 0.91% among 650,000. AID 1259374; in the data active means inhibition above about 50%
TEAD-YAP block = TEAD-YAP interaction inhibition; HEK-TIYL cells, TEAD-Gal4/YAP UAS-luciferase luminescence; inhibition, % at 9.12 µM; hit rate 1.4% among 640,000; in the data active means inhibition above about 32%
FBW7 activator = human FBW7 E3 ligase activation, primary screen | AlphaScreen FBW7–phospho-cyclin E peptide binding, activator screen | normalized activity (activation), % at 26.1 µM | hit rate 0.13% among 650,000 | AID 1259310; in the data active means normalized activity above about 1.9%;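 further: purified mutant Fbw7 with reduced substrate affinity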
Target sequence (Q969H0 whole entry, looked up): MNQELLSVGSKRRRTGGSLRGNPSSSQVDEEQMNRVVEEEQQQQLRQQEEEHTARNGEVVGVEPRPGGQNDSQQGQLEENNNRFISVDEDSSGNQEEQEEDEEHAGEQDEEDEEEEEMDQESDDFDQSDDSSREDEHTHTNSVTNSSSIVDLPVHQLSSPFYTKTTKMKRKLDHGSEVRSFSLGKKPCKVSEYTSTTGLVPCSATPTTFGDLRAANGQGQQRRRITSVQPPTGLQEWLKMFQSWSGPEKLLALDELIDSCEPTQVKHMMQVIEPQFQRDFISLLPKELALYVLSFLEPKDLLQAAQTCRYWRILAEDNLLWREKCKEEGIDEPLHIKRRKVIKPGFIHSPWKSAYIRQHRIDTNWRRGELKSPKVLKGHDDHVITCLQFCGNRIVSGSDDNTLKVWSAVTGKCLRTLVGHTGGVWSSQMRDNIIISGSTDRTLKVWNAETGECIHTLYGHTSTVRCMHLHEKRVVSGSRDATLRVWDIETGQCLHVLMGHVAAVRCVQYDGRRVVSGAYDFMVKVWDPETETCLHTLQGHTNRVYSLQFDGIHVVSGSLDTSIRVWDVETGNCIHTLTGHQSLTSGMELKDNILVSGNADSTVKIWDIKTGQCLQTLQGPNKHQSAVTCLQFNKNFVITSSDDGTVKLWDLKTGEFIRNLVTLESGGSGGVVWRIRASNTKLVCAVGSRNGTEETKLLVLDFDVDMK
GPR151 conf act = confirmation of human GPR151 activators | shares compounds with GPR151 ag | GPR151 PathHunter beta-arrestin cells, luminescence, 90 min; % of EA-reagent control over plate median | activation, % at 11.2 µM | 6,700 tested, under 10 active;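 active means mean percent activation across replicates above the confirmation screen cutoff of 4.91%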
GPR119 counter = counter-screen for GPR151 activators: effect on human GPR119; AID 1508611; GPR119 PathHunter beta-arrestin cells, luminescence, 90 min; 0 = compound-well median, 100 = enzyme-acceptor control; activation, % at 11.2 µM; shares compounds with GPR151 ag; hit rate 0.3% among 6,700;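 active means mean percent activation in the counterscreen above 29.09%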;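 further: counterscreen on off-target GPR119 to flag nonselective hits from the GPR151 activator screen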
Large screens that a line does not name were inactive (follow-up assays come after a bar, where shown); ! = not confirmed by another sample. An excerpt weighted towards active compounds, which were near 3.5% of everything screened.

O=C(O)C1CSC(c2ccccc2F)N1 (stereo not given)	GPR151 ag 5.3 | GPR151 conf act inactive | GPR119 counter inactive
O=C(NCCN1CCn2cc(OCc3ccc(F)cc3)c(=O)cc2C1=O)C1CC1	GPR151 ag 6.7 | GPR151 conf act inactive | GPR119 counter inactive
COc1ccc(C2C(C#N)=C(N)Oc3cc(N)ccc32)cc1Br (stereo not given)	GPR151 ag 7.6 | GPR151 conf act inactive | GPR119 counter inactive
CCc1cccc(CC)c1NC(=O)CN(C)S(=O)(=O)c1ccc(F)cc1	none
COc1cc(C(=O)Nc2ccc(O)cc2)cc(OC)c1OC	none
c1ccc(Oc2ccc(-c3[nH]c(-c4ccccc4)nc3-c3ccccc3)cc2)cc1	GPR151 ag 5.3 | GPR151 conf act inactive | GPR119 counter inactive
O=C(NCc1ccc(N2CCCC2=O)cc1)c1cn(Cc2ccccc2)nn1	GPR151 ag 7.4 | GPR151 conf act inactive | GPR119 counter inactive
CCCCN(CC)S(=O)(=O)c1ccc(C(=O)Nc2ccc3c4c(cccc24)C(=O)N3CC)cc1	GPR151 ag 9.7 | GPR151 conf act inactive | GPR119 counter inactive
CN1CCN(c2ccccc2NC(=O)c2ccc([N+](=O)[O-])o2)CC1	GPR151 ag 5.7 | GPR151 conf act inactive | GPR119 counter inactive
COc1cc2c(cc1OC)C(C)N(C(=O)C(c1ccccc1)c1ccccc1)CC2 (stereo not given)	none
CC1CC(C)CN(c2ncnc3c2cnn3-c2ccc(F)cc2)C1 (stereo not given)	none
CC(O)CNCC(O)COc1cc(Cl)ccc1Cl (stereo not given)	none
CCNc1nc(NCCCN2CCCC2=O)c2ncn(C(C)C)c2n1	GPR151 ag 5.4 | GPR151 conf act inactive | GPR119 counter inactive
Cc1ccc2[nH]c(=O)c(CN(CC3COCCO3)S(=O)(=O)c3ccc(F)cc3)cc2c1 (stereo not given)	GPR151 ag 5.3 | GPR151 conf act inactive | GPR119 counter inactive
COc1cc(C)c(CN2CCC(C3(C)NC(=O)NC3=O)CC2)cc1C (stereo not given)	none
NC(=O)C1CCN(C(=O)CCCOc2ccccc2)CC1	none
O=C(COC(=O)c1ccccc1)c1ccc2ccccc2c1	GPR151 ag 5.4 | GPR151 conf act inactive | GPR119 counter inactive
COc1ccc(NC(=O)C2C3CCC(C3=C(C)C)C2C(=O)O)cc1 (stereo not given)	GPR151 ag 5.5 | GPR151 conf act inactive | GPR119 counter inactive
COc1ccccc1Nc1nc(Cl)ccc1[N+](=O)[O-]	GPR151 ag 5.0 | GPR151 conf act inactive | GPR119 counter inactive
CCOC(=O)C(C)N1C(=O)S/C(=C/c2cc(C)n(-c3ccccn3)c2C)C1=O (stereo not given)	none
Cc1cc(Nc2ccc(N3CCOCC3)cc2)nc(NCc2cccnc2)n1	GPR151 ag 5.4 | GPR151 conf act inactive | GPR119 counter inactive
C=CCN1C(=O)/C(=C/c2ccc(Cl)cc2)C(=O)NC1=S	GPR151 ag 16 | GPR151 conf act inactive | GPR119 counter inactive
CCCCCSc1nnc2c(n1)OC(c1ccccn1)Nc1ccc(Br)cc1-2 (stereo not given)	none
O=C(Nn1c(=S)[nH]c2ccsc2c1=O)c1ccccc1	GPR151 ag 5.0 | GPR151 conf act inactive | GPR119 counter inactive
Cc1c(N)cccc1C(=O)Nc1ccccc1C(=O)O	none
O=C(CS(=O)CC(=O)Nc1ccc2c(c1)OCCO2)Nc1ccc(F)cc1 (stereo not given)	none
O=C(Nc1ccc2[nH]ncc2c1)[C@H]1CCN(C(=O)[C@H](O)CSc2ccc(Br)cc2)C1	none
COc1ccc(-c2nc(NC3CCN(Cc4ccccc4)CC3)c3ncn(C4CCCCC4)c3n2)cc1	GPR151 ag 5.8 | GPR151 conf act inactive | GPR119 counter inactive
COc1cc(CNC(=O)CCCC/C=C/C(C)C)ccc1O	GPR151 ag 7.6! | GPR151 conf act inactive | GPR119 counter inactive
COc1ccc(NCc2ccc(OC)c(OC)c2OC)cc1Cl	GPR151 ag 7.9 | GPR151 conf act inactive | GPR119 counter inactive
CCS(=O)(=O)N1CCN(Cc2ccc(OC)c(OC)c2OC)CC1	none
O=C(CSCc1ccccc1)Nc1cccc(-c2ccn[nH]2)c1	none
COc1cc(C(=O)N(C(C)C)C(C)C)cc(OC)c1OC	none
COc1cc(/C=N/NC(=O)c2ccc(CN)cc2)cc(OC)c1O	none
CCOc1ccc(C2/C(=C(/O)c3ccc(C)cc3)C(=O)C(=O)N2CCC(=O)O)cc1 (stereo not given)	none
Cc1ccc(CN2CCN(Cc3ccc4c(c3)OCCO4)CC2CCO)o1 (stereo not given)	GPR151 ag 5.9 | GPR151 conf act inactive | GPR119 counter inactive

Source: PubChem BioAssay
